From ChEMBL document CHEMBL3988442, “University of Dundee, Small-Polar-MMV Screening Library” (2021)
About 13,000 (27%) of roughly 48,000 compounds showed an effect of 50% or more. The list shows a part of the results.

Each molecule was assayed on Wolbachia pipientis (assay: Anti-Wolbachia Cell-Based Screen). Settings: 5 µM.
Assay type: functional
Design: scale not given: in the data most compounds retested in dose-response had high values

Compound	Percent Effect
c1ccc(CN2CCC3(CC2)Nc2ccccc2CO3)cc1	107.9%
CNC(=O)CCc1cc(C2CCNCC2)nc(C)n1.Cl.Cl	115.3%
c1cncc(COCC2C[C@@H]3OCCN(Cc4cccnc4)[C@H]3C2)c1 (stereo partly drawn)	111.6%
O=C1CCC(C(=O)NCc2nncn2-c2ccccc2)CN1 (stereo not drawn)	3.893%
CN1CCN(C(=O)c2ccc(=O)n(C)c2)c2ccccc21	6.731%
COC(=O)c1sccc1S(=O)(=O)N1CCC(Oc2ncccc2Cl)CC1	25.07%
Cc1csc(CNC(=O)N(C)Cc2ccc3c(c2)OCCO3)n1	-8.149%
COc1cc(N2CC[C@H]3O[C@@H](C(=O)NC4CCCC4)CC[C@H]32)ncn1.O=C(O)C(F)(F)F	90.73%
Cc1nn(C)c2ncnc(N3CCCC(OCc4cccnc4)C3)c12 (stereo not drawn)	4.594%
CN1CCc2[nH]nc(C(=O)N3CCC4(CCCO4)CC3)c2C1	17.17%
Cc1ncc(-c2ccnc(NC3CC3)n2)c(-c2cccnc2)n1	88.62%
COCCC1(C(=O)O)CCCN(Cc2cc3c(cc2Cl)OCO3)C1 (stereo not drawn)	4.782%
Cc1nnc([C@@]23CCO[C@@H]2CCN(Cc2scnc2C)C3)o1	102.2%
FC(F)(F)c1csc(N2CCN(Cc3ccccn3)CC2)n1	72.86%
COCCN(Cc1cnn(C)c1)c1nc2c(s1)c(C)nn2C	-9.354%
Cc1noc(C)c1-c1n[nH]c2c1CN(S(=O)(=O)c1ccsc1)CC2	10.76%
Cc1nn(C)cc1CNC(=O)c1cn(CCC2CCCCN2)nn1 (stereo not drawn)	3.544%
CCn1nc(C)c(CCNC(=O)C2CCCN(CC(N)=O)C2)c1C (stereo not drawn)	-1.587%
CCOC(=O)CNc1nc(C(C)(C)C)nc2c1cnn2C	2.145%
CCC(=O)N(CC)C(c1cccnc1)c1ccc2c(c1)CCO2 (stereo not drawn)	-9.514%
CCS(=O)(=O)N1C[C@H]2CN(Cc3cccc(F)c3)C(=O)[C@H]2C1	106.4%
O=C(O)C(F)(F)F.O=C(O)C(F)(F)F.c1cc2c(cc1CN1C[C@@H]3COC[C@@H](N4CCCC4)[C@@H]3C1)OCO2	5.593%
CCc1ccc(C(=O)N(c2cccnc2)C(C)C)cc1S(C)(=O)=O	-4.905%
Cc1nn(C)c(C)c1C1CCCN1C(=O)c1cnc2n[nH]c(C)c2c1 (stereo not drawn)	-6.27%
COC(=O)c1ccc(N2CCN(CC(=O)NC(N)=O)C(C)C2)cc1 (stereo not drawn)	126.9%
O=C(NCCc1ccccc1F)NCC(O)c1cccc(F)c1 (stereo not drawn)	91.24%

Compound	Percent Effect
Cc1ccc(N2CCCC(NCC(=O)NC3CCOCC3)C2)nn1 (stereo not drawn)	0.2085%
CC(Cn1cccn1)NC(=O)NCc1ccc(S(N)(=O)=O)cc1 (stereo not drawn)	4.625%
CSCC(C)(O)CNC(=O)c1ccc(Br)cc1F (stereo not drawn)	2.874%
CN(Cc1nc(Cc2ccccc2F)no1)CC1Cc2ccccc2O1 (stereo not drawn)	1.647%
COCC(=O)N1CCC2(C1)c1ccccc1S(=O)(=O)N2CCC(C)C (stereo not drawn)	110.5%
OC(CN1CCCCCCC1)c1ccc(F)cc1 (stereo not drawn)	-2.886%
Cc1nc2ccccc2nc1CN1CCCC1Cn1cncn1 (stereo not drawn)	-6.198%
Cn1c(=O)oc2cc(Nc3nccnc3C#N)ccc21	-0.7115%
Cc1nccn1C1CCCN(C(=O)C2=NN(C)C(=O)CC2)C1 (stereo not drawn)	-2.156%
Cc1csc2c(=O)n(CCSc3cnn[nH]3)cnc12	116%
Cc1nccn1-c1cc(CNC(=O)COCC2CC2)ccn1	-10.58%
COCCN(Cc1ccc(C)cc1)Cc1nccn1C	5.615%
NC(=O)CCCNC(=O)COc1ccccc1C(F)(F)F	8.512%
CC(C)Nc1nc(O)cc(C2CC(=O)N(C3CCCCC3)C2)n1 (stereo not drawn)	137.6%
COc1cccc(OCCCc2cncc(C(N)=O)c2)c1	-6.464%
Cc1nc[nH]c1C(=O)N1CCC2(CN(C)C(=O)O2)C1 (stereo not drawn)	-7.833%
O=C(NCCC1CN(C2CCCC2)CCO1)c1cc(=O)[nH]c(=O)[nH]1 (stereo not drawn)	90.1%
COc1ccc(C)cc1CC(=O)N1CC[C@@]2(CCCO2)[C@@H](O)C1	110.1%
Cc1cccc(C(=O)N2CCC3(CC2)CC(c2ccccc2)C(=O)N3)c1 (stereo not drawn)	-4.545%
CS(=O)(=O)N1CC[C@H]2O[C@H](C(=O)NCCc3ccncc3)CC[C@H]21.O=C(O)C(F)(F)F	-5.225%
CCc1ccc(CN(CCCn2ccnc2)Cc2ccc(C)s2)o1.O=C(O)CC(O)(CC(=O)O)C(=O)O	-10.6%
CC(C)Oc1ccccc1OCCN1C(=O)CCNC1=O	102.7%
Cc1cnn(CC2CCCCN2C(=O)c2ccc(N(C)C)nc2)c1 (stereo not drawn)	89.91%
O=C(O)C(F)(F)F.O=C(c1ccncc1)N1CCC2(CC1)C(=O)Nc1ccccc12	-18.03%
Cc1cc2nc(CO[C@H]3CN(CC4CC4)C[C@H]3F)[nH]c2cc1C	-2.135%
CC1N(CC2CC2)C(=O)COC12CCN(C(=O)c1cccs1)CC2 (stereo not drawn)	8.45%

Compound	Percent Effect
Cc1ccsc1CN(Cc1ccccn1)CC(C)C	-7.102%
CC(C)N(C)CCNC(=O)N(C)CC1CCOCC1	-11.44%
Cc1nsc(NC(=O)NC2CCCOC2)n1 (stereo not drawn)	-39.42%
CC(C)c1cc(NC(=O)CN2CCc3cncnc3C2)on1	-4.855%
COCCN1CCN(C(=O)NC2CC2)Cc2ccc(C)nc21.O=C(O)C(F)(F)F	-6.778%
CC(C)c1cc(NC(=O)c2ccc(C(=O)NC(C)(C)C)cc2)[nH]n1	-2.024%
c1ncc2c(n1)CN(Cc1cn3ccsc3n1)CC2	-19.58%
CC(C)CCN1CCN(Cc2nc(C(C)C)no2)CC1	-7.959%
Cc1cnc(NCC(C)(C)N2CCOCC2)nc1	-8.824%
CCCn1cc(CN2CCCC2c2nccc(CN(C)C)n2)cn1 (stereo not drawn)	91.04%
CC(C)(C)OC(=O)NC1CCC(NC(=O)c2ccc[nH]2)CC1 (stereo not drawn)	-46.12%
COCCN1CCC(CNc2nccc(-c3cnn(C)c3)n2)CC1	12.08%
FC(F)(F)CCc1ccnc(N2CCN(Cc3ccccn3)CC2)n1	5.215%
COC(=O)CSc1nnc(CCNC(=O)OC(C)(C)C)o1	120.8%
Cc1cc(C[C@@H]2COC[C@@H]2NC(=O)CNC(=O)N(C)C)on1	-9.814%
Cc1c(CS(C)(=O)=O)cccc1NC(=O)CC1CCCC1	-14.57%
Cn1ncc2c(=O)[nH]c(CN3CCCC3Cc3ccccc3)nc21 (stereo not drawn)	-2.22%
Cc1cc(C(=O)N2CCN[C@H](C)C2)c2ccc(F)cc2n1	95.19%
CCN1CCCC1Cn1ccc2c(OC)c(OC)ccc2c1=O (stereo not drawn)	-2.049%
CC(C)(C)CC(=O)Nc1ccc(S(C)(=O)=O)nc1	8.515%
CNc1nc(C)c(C(=O)N2CCCCC2CCN2CCOCC2)s1 (stereo not drawn)	-13.11%
Cc1ccc2nc(C)cc(C(=O)NCc3csc(N(C)C)n3)c2c1	-3.48%
COC(=O)C1CCCCN1C(=O)c1ccccc1F (stereo not drawn)	1.901%
CSCC[C@@H](CO)n1ccnc1-c1nccn1C	-1.218%
CCN(CC(=O)NC)S(=O)(=O)c1cnc2c(c1)c(C)nn2C	-1.026%
CNC(=O)C1Cn2ccnc2C2(CCN(c3ccc(C)nn3)CC2)O1 (stereo not drawn)	1.376%

Compound	Percent Effect
COCCOc1ccnc(-c2noc([C@@H]3CCCN3C3CCC3)n2)c1	-11.59%
Cc1ccoc1C(=O)N1CCO[C@H]2[C@H](OCC3CCOCC3)CC[C@@H]21	-7.099%
Cc1cc(C)cc(C(=O)NCc2ncnn2C)c1	-13.46%
Cc1cnc(-c2nc(O)c3c(n2)CN(C(=O)C2CC2)CC3)cn1	165.3%
Cc1ccc(-n2ccnc2)c(C(=O)NCCOCC2CCCO2)c1 (stereo not drawn)	2.009%
O=C1C(N2CCN(c3ccccc3Cl)CC2)CCN1C1CCOCC1 (stereo not drawn)	-17.41%
O=C(NCCN1CCOCC1)c1cc2c(s1)CCN2Cc1cccnc1	-4.667%
NCCC(=O)N1CCC2(CC1)CN(C(=O)Cc1ccc(Cl)cc1)CCO2	115.1%
CCN(C)C[C@H]1CC[C@@H](Cc2ccc3c(cnn3C)c2)O1	-8.878%
COCC(=O)NCc1cc(=O)n2c(n1)CN(Cc1cccs1)CCC2	97.08%
CCc1nccn1C1CCCN(C(=O)c2cc(C3CC3)on2)C1 (stereo not drawn)	0.1203%
CCN(CCN1CCCCCC1)C(=O)c1cnc(-c2cccnc2)nc1	-4.892%
CCCn1ccnc1CN1C[C@@H](CN2CCCCC2)[C@@H](CO)C1	-0.9532%
CN1CC[C@]2(CN(S(C)(=O)=O)C[C@H]2c2ccccc2)C1=O	102.2%
COc1ccc(CN(Cc2nc(C)no2)C2CCCCC2)cc1OC	113.8%
O=C1CC(NS(=O)(=O)c2ccc(F)c(Cl)c2)CN1 (stereo not drawn)	135.6%
CN(C)[C@H]1CCN(c2nc(C(C)(C)C)nc3c2cnn3C)C1	-2.508%
CC(C)CN1CC[C@@H]2[C@@H]1CCN2S(=O)(=O)c1cn(C)cn1.O=C(O)C(F)(F)F	9.969%
CCn1nccc1S(=O)(=O)N1CCC2(CCCN(C(C)C)C2=O)C1 (stereo not drawn)	-32.08%
CCN1CCCN(C(=O)c2cnc(OC(C)C)c(Cl)c2)CC1	20.31%
COc1ccc(CN2CCSCC2)c(OC)c1	-5.529%
CSc1nccc(NCc2cc3n(n2)CCCN(C(=O)C2CCC2)C3)n1	104.3%
CC(=O)NC1CC(C)(C)Cc2c1cnn2-c1cccc(F)c1 (stereo not drawn)	27.72%
CC(C)COCC(NC(=O)c1cccnc1)c1ccco1 (stereo not drawn)	-0.4808%
O=C(c1cc2c(s1)CCC2)N1CCCCC1Cn1cccn1 (stereo not drawn)	-2.201%
